Compound activity as filed in PubChem.
The list is not random: actives were taken first. Their share in the collection is about 3.2%.
ERK AVP inh = blocks ERK signaling stimulated by vasopressin | HEK293-V1b, vasopressin-stimulated pERK AlphaScreen | hit rate 0.99% among 72,000 | Potency, µM (top dose mostly 57.5 µM), actives largely listed as inhibitors; also: nearly all actives have a fitted effect of over 55% in size
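HEK293 cells stably expressing V1b receptor, seeded overnight in 1% FBS, were treated with compounds for 30 min at 37C, then stimulated 5 min with 25 nM vasopressin; phospho-ERK read by AlphaScreen SureFire after lysis.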
ALOX15B inhib = blocks human 15-lipoxygenase 2 activity | Potency, µM (top dose mostly 57.1 µM), most hits filed as inhibitors | AID 881 | hit rate 0.56% among 110,000 | purified 15hLO-2, xylenol orange hydroperoxide absorbance | O15296; also: nearly all actives have a fitted effect of over 60% in size
Target sequence (O15296 whole entry, looked up): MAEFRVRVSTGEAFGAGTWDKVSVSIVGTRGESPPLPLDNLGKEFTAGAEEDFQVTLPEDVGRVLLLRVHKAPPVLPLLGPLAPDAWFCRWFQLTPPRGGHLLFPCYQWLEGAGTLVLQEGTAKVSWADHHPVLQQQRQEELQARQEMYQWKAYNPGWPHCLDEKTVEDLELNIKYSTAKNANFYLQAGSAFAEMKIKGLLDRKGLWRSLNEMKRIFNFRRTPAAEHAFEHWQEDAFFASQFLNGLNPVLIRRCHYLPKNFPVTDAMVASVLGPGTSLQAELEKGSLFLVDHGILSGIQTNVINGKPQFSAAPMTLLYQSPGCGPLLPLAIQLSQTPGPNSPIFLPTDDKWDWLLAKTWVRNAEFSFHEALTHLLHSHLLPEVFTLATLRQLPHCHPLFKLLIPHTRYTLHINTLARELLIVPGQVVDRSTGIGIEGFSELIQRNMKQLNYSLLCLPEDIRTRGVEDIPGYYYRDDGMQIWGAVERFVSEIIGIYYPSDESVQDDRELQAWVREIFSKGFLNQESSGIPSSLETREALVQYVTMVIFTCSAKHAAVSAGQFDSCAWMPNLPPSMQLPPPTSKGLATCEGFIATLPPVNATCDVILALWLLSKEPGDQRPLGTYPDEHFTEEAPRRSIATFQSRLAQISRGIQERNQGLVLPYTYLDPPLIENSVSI
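Enzyme 50 nM, AA 45 uM, 25 mM Hepes pH 7.5 + 0.01% Triton X-100; cpd preinc 15 min RT, rxn 90 min RT; stop/detect with 200 uM XO + 300 uM Fe(II) in 50 mM H2SO4, 30 min; A573/A405.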
CRE Fsk mod = alters forskolin-stimulated CRE reporter signaling in CHO cells. CHO CRE-bla reporter (cAMP response element driving beta-lactamase), forskolin EC10, beta-lactamase ratio. Potency, µM (top dose mostly 38.2 µM), hits mostly activators. hit rate 2.5% among 71,000. AID 662; active = well fitted activation curve with a large enough effect in the signal ratio, with a control signal flat, not every such curve was filed as active; inconclusive = small, poorly fitted or top-dose-only effect, or effect the other way, or a change in a side signal; the % refers to the signal ratio
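Forskolin analogue NKH 477 at EC10 stimulated CRE-driven beta-lactamase in CHO cells alongside compound dilution series. Beta-lactamase was measured with CCF4, excitation 405 nm, emission ratio 460/530 nm.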
15-hLO inh = inhibitors of human 15-lipoxygenase (ALOX15) | P16050 | Potency, µM (series often up to 57.1 µM), usual class: inhibitors | hit rate 1.4% among 74,000 | purified 15hLO-1, xylenol orange hydroperoxide absorbance; also: nearly all actives have a fitted effect of over 55% in size
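Purified human 15hLO-1 (40 nM) in 25 mM Hepes pH 7.5, 0.01% Triton X-100, preincubated 15 min RT with compound, then 50 uM arachidonic acid for 6 min. Hydroperoxide read by ferrous/xylenol orange, 30 min; 573/405 nm absorbance ratio gave progress.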
Large screens that a line does not name were inactive. Unless noted, calls follow the shape of the dose curve; as a rule, active = well fitted inhibition curve with a large enough effect; inconclusive = small, poorly fitted or top-dose-only effect; inactive = no such curve, though single readings can be large or run the other way.

Cc1cc(C(=O)Nc2sc3c(c2C#N)CCC(C)C3)cs1 (configuration not stated)	none
O=C(c1csnn1)N1CCC2(CC1)CCN(C(c1ccccc1)c1ccccc1)CC2	none
c1ccc(-c2nc3nonc3nc2-c2ccccc2)cc1	ERK AVP inh 13µM, CRE Fsk mod inconclusive
Nc1c[n+](N2CCOCC2)no1	CRE Fsk mod inconclusive, 15-hLO inh inconclusive
C[C@@H](c1ccccc1)N1C(=O)[C@H]2[C@H]3[C@H](O)[C@H](O)C/C(=N/NC(=O)OCc4ccccc4)[C@H]3CC[C@@H]2C1=O	none (no result: ALOX15B inhib, CRE Fsk mod)
CN1CCN(C(=O)CSc2nc(-c3cccs3)cc(-c3cccs3)c2C#N)CC1	CRE Fsk mod inconclusive, 15-hLO inh 16µM
O=c1c(-c2ccccc2)nc2cnc(N3CCOCC3)nc2n1C[C@H]1CCCO1	CRE Fsk mod 2µM
Cc1ccccc1Cn1nc(C)c(NC(=O)c2cc3nc(-c4ccco4)cc(C(F)(F)F)n3n2)c1C	CRE Fsk mod 2.5µM, 15-hLO inh inconclusive
CCOC(=O)c1c(C)[nH]c(C(=O)COC(=O)c2ccccc2NC(=O)c2ccco2)c1C	ALOX15B inhib inconclusive, CRE Fsk mod 2µM
O=C(N/N=C/c1ccccc1O)c1cc(-c2ccccc2)n[nH]1	none (no result: ERK AVP inh, ALOX15B inhib, CRE Fsk mod)
CCOc1ccc(Nc2cc(C)nc(-n3nc(C)cc3C)n2)cc1	ERK AVP inh inconclusive, CRE Fsk mod 13µM
CC(=O)C1=C(C)NC(SCC(=O)c2ccc(Cl)cc2Cl)=C(C#N)C1c1ccco1 (configuration not stated)	CRE Fsk mod inconclusive, 15-hLO inh 13µM
COCCN(CCOC)c1ncnc2c1cnn2-c1ccc(Cl)cc1	CRE Fsk mod 10µM
COc1cc(-c2nn3c(-c4ccco4)nnc3s2)cc(OC)c1OC	none (no result: ERK AVP inh, CRE Fsk mod, 15-hLO inh)
COc1ccccc1CNCCCCCCNCCCCCCCCNCCCCCCNCc1ccccc1OC	none
C#CCSc1nc(-c2cccs2)ccc1C#N	CRE Fsk mod 7.94µM
CC(N)CN (configuration not stated)	none
Cc1ccc2nc(NC(=O)CNS(=O)(=O)c3ccc(Br)s3)sc2c1	CRE Fsk mod inconclusive
O=c1[nH]c2c(cc1CNCCN1CCOCC1)c(-c1cccc(F)c1)nn2-c1ccccc1	CRE Fsk mod inconclusive, 15-hLO inh 0.032µM
CCc1ccc(C2C(C#N)=C(N)SC(N)=C2C#N)s1	ERK AVP inh inconclusive, ALOX15B inhib inconclusive, CRE Fsk mod inconclusive, 15-hLO inh 10µM
C=C1c2ccccc2O[C@H](C(=O)OCC)[C@@H]1CC(C)(C)c1ccccc1	none (no result: ERK AVP inh, CRE Fsk mod, 15-hLO inh)
O=C(CSc1nc2ccccc2[nH]1)Nc1ccc2c(c1)OCCO2	ERK AVP inh 32µM
COc1cc(OC)cc([C@H](CNc2ncnc3c2ncn3[C@@H]2O[C@@H](CO)[C@H](O)[C@@H]2O)c2ccccc2C)c1	none (no result: ERK AVP inh, ALOX15B inhib, 15-hLO inh)
O=c1[nH]c(SCCOc2ccccc2)nc2ccccc12	CRE Fsk mod inconclusive
Cc1cc(=O)oc2c(OS(C)(=O)=O)c(OS(C)(=O)=O)ccc12	none
COC(=O)[C@H](C)NC(=O)Nc1ccc(Oc2ccccc2)cc1	ERK AVP inh 25µM
CC(=O)C1=C(C)NC(SCC(=O)c2ccc(Cl)cc2)=C(C#N)C1c1ccco1 (configuration not stated)	CRE Fsk mod inconclusive, 15-hLO inh 13µM
Cc1cc(NC2CCCCC2)nc(N2CCOCC2)n1	none (no result: ERK AVP inh, CRE Fsk mod)
CN1CCN(c2ccnc(-c3ccoc3)n2)CC1	ALOX15B inhib inconclusive, 15-hLO inh 16µM
CCOC(=O)c1sc(NC(=O)CSc2nnc(-c3ccco3)n2CC)c(C(=O)OCC)c1C	15-hLO inh 6.3µM
O=C(c1cccc(F)c1)N1CCC2(CCN(Cc3ccccc3)CC2)CC1	ERK AVP inh inconclusive
CN1CC[C@H](CN2c3ccccc3Sc3ccccc32)C1	none
O=C(Nc1nc(-c2ccccn2)cs1)c1ccc(Cl)s1	none (no result: ERK AVP inh)
CC(C)(c1cc(Br)c(O)c(Br)c1)c1cc(Br)c(O)c(Br)c1	ALOX15B inhib inconclusive, CRE Fsk mod inconclusive, 15-hLO inh 2.5µM
C[C@@]12CCC(=O)C=C1CC[C@H]1[C@H]3CC[C@](O)(C(=O)CO)[C@]3(C)CC(=O)[C@@H]12	none
c1ccc(CCCNc2ncnc3nc[nH]c23)cc1	CRE Fsk mod 7.9µM (no result: ERK AVP inh, ALOX15B inhib)
NC(=O)NCCC1=CCCCC1	none (no result: ERK AVP inh, CRE Fsk mod, 15-hLO inh)
[O][C@H]1[C@@H](O)[C@@H](CO)O[C@@H](O[C@@H]2[C@@H]3OC[C@H]2O[C@H](O[C@@H]2[C@@H](O)[C@H](C[C@@H]4[C@@H]5OC[C@H]4O[CH][C@@H]5O)O[C@H](CO)[C@@H]2OS(=O)(=O)O)[C@@H]3OS(=O)(=O)O)[C@@H]1O	none (no result: ERK AVP inh, CRE Fsk mod, 15-hLO inh)
COC(=O)N1CCc2cc(OC)c(OC)cc2C1Cc1ccc(OC)cc1 (configuration not stated)	none (no result: ALOX15B inhib, CRE Fsk mod)
CCOC(=O)c1c2c(c(=S)n(-c3ccccc3)c1N)CCC2	none (no result: ERK AVP inh, CRE Fsk mod, 15-hLO inh)
Cc1nc(N2CCN(C(=O)c3ccco3)CC2)c2oc3ccccc3c2n1	ERK AVP inh inconclusive, CRE Fsk mod 4µM
COc1ccccc1N1CCN(c2nc(C)nc3c2oc2ccccc23)CC1	ERK AVP inh inconclusive, CRE Fsk mod 1.6µM
COc1cc2c(cc1OC)C(c1ccccc1)N(C(=O)c1ccco1)CC2 (configuration not stated)	CRE Fsk mod inconclusive
N#Cc1cc2c(=O)n3ccccc3nc2n(Cc2cccnc2)c1=O	CRE Fsk mod 1µM (no result: ALOX15B inhib)
O=C(CSC1=NCCN1)Nc1ccccc1	none
COC(=O)c1sccc1NC(=O)c1ccoc1C	CRE Fsk mod 10µM
Cc1ccc(Cn2c(N3CCCCCC3)nc3c2c(=O)[nH]c(=O)n3C)cc1	ERK AVP inh 16µM, CRE Fsk mod inconclusive
COc1ccc2c3c(cccc13)N(C)N=C2C	ALOX15B inhib 2.5µM (no result: ERK AVP inh, CRE Fsk mod, 15-hLO inh)
CC(=O)C1=C(C)NC(SCC(=O)c2ccccc2)=C(C#N)C1c1ccco1 (configuration not stated)	CRE Fsk mod inconclusive, 15-hLO inh inconclusive
CS(=O)(=O)Nc1cccc(-c2ccc3ncnc(N4CCNCC4)c3c2)c1	ERK AVP inh inconclusive, CRE Fsk mod inconclusive
CC(c1nnc(SCC(=O)c2c(N)n(C)c(=O)n(C)c2=O)n1-c1ccc(Cl)cc1)N(C)C (configuration not stated)	ERK AVP inh 40µM
COC(=O)c1cc2c([nH]c3ccccc32)c(C)n1	ERK AVP inh 32µM
O=C(COC(=O)c1cccc(NC(=O)c2ccco2)c1)c1ccc(Br)cc1	ERK AVP inh 16µM, CRE Fsk mod inconclusive
Cn1c(=O)c(-c2ccc(F)cc2)nc2cnc(Nc3ccccc3)nc21	CRE Fsk mod 0.63µM
Cc1c(C(=O)OCC(C)C)[nH]c2c1C(=O)CC(c1ccco1)C2 (configuration not stated)	ERK AVP inh inconclusive, CRE Fsk mod 1.6µM (no result: ALOX15B inhib)
COCCNc1nc(-c2ccc(N(C)C)cc2)nc2ccccc12	CRE Fsk mod inconclusive
N#C/C(=C\NC(=S)c1ccncc1)c1nc2ccccc2s1	none
C/C(CCC(=O)OC[C@@H]1O[C@H](C#Cc2ccccc2)C=C[C@@H]1Oc1ccc(C)cc1)=N/O[C@@H](C)c1cn([C@H]2COC[C@H]2O)nn1	none (no result: ALOX15B inhib, CRE Fsk mod)
CSc1cccc(NC(=O)/C=C/c2ccc(Cl)cc2)c1	none (no result: ERK AVP inh, CRE Fsk mod, 15-hLO inh)
Cc1cc(C(=O)CSc2nnc(-c3ccc(F)cc3)o2)c(C)n1CC1CCCO1 (configuration not stated)	none (no result: ERK AVP inh, CRE Fsk mod, 15-hLO inh)
